# According to PubChem BioAssay AID588525 (Broad Institute, 2011):
# Potency and affinity values are given separately. Inconclusive results are not listed. Values without a mark were called inactive. The rule behind the calls is not given here.
# Target: DNA topoisomerase I (Yersinia pestis CO92) (UniProt A0A2S9PM60)
# Assay: Yersinia topoisomerase I cleavage product accumulation – biochemical, Y. pestis CO92, cherry-pick, dose response (AID 588525)
# Details: purified Y. pestis Topo-I, plate reader; series mostly up to 38 µM; activity (cleavage complex accumulation): at the top concentration
# DNA topoisomerase I (Yersinia pestis CO92), sequence (A0A2S9PM60 1-871): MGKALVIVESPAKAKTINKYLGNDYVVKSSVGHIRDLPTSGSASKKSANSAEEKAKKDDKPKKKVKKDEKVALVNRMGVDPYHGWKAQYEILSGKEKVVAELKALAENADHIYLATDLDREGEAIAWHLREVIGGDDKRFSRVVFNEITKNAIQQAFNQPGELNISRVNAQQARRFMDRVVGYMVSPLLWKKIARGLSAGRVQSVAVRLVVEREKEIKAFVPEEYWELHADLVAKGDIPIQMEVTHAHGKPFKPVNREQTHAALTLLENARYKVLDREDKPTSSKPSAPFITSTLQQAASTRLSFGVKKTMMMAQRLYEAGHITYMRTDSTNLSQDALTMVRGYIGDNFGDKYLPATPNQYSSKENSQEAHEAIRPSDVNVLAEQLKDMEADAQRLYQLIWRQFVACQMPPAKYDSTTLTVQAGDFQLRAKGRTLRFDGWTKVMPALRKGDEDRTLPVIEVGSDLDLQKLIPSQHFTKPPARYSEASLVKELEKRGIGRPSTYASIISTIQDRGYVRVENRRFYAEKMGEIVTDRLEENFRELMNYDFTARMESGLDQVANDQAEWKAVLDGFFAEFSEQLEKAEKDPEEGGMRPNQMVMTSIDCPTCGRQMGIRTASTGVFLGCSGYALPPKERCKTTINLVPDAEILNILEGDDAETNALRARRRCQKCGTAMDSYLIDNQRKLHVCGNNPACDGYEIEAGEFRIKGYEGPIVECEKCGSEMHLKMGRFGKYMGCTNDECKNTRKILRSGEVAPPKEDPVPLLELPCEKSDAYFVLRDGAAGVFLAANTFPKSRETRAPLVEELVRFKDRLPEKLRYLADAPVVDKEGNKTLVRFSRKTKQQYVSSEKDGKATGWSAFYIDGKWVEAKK
row,Structure (SMILES),activity (cleavage complex accumulation)
1,C[C@H]1CCC(=O)N([C@H](CSc2ccccc2)Cc2ccccc2)CC1,12%
2,O=C(COc1c(Cl)cccc1Cl)Nc1ccccc1N1CCCC1,16.1%
3,C#CCN(C[C@@H](CC(C)C)NC(=O)OC(C)(C)C)S(=O)(=O)c1ccc(Br)cc1F,15.2%
4,O=C(Cc1ccccc1)CC(CC(=O)c1ccccc1)c1ccccc1 (centres undefined),40.3%
5,CC(C)OC(=O)C(C)(C)Oc1ccc(C(=O)c2ccc(Cl)cc2)cc1,20.1%
6,CC(=O)c1ccccc1OCc1ccc(C(=O)c2ccccc2)cc1,36.3%
7,O=C(NCCn1cc(SCc2ccccc2)c2ccccc21)c1ccccc1F,26.2% [at 5 µM]
8,CC1CCN(c2oc(Cc3cccc4ccccc34)nc2C#N)CC1,22.8%
9,O=C(OCc1ccccc1)N1CCC2CC1c1c(Cl)cccc12 (centres undefined),34.9%
10,Cc1cc(NC(=O)C(C)SCC(=O)N(C)CC(=O)Nc2ccc(F)cc2)no1 (centres undefined),16.3%
11,COc1ccc(C2CC(c3ccccc3)=NN2C(=O)COC(=O)c2cccc(S(=O)(=O)N3CCOCC3)c2)cc1 (centres undefined),40.6% [at 10 µM]
12,COc1ccccc1C(=O)NCCC(=O)N1CC=C(c2ccccc2)CC1,25.7%
13,CCCCC(CC)COC(=O)c1ccccc1C(=O)OCC(CC)CCCC (centres undefined),20.7%
14,Cc1ccc2c(Cl)c(C)c(N3CCCCC3)nc2n1,24.9% [at 10 µM]
15,COC(=O)c1ccc(C2C(Oc3ccc(OC)cc3)C(=O)N2CCc2ccc(F)cc2)cc1 (centres undefined),19.9% [at 19.5 µM]
16,Cc1ccccc1OCC(=O)Nc1ccccc1N1CCCCC1,37%
17,CSc1ccccc1NC(=O)COC(=O)c1ccccc1Cc1ccccc1,37.9%
18,CCCCOC(=O)Nc1nnc(/C=C/c2ccc(OC)cc2)s1,33.7%
19,CCCCn1c(C)cc(C)c(S(=O)(=O)c2ccccc2C)c1=O,30.2% [at 19.5 µM]
20,Cc1ccc(CSc2nc3c(c(N(C)C)n2)CCCC3)cc1,9.99%
21,CCCCCCCCN1[C@@H](CC(C)=O)c2cc(C(F)(F)F)ccc2S1(=O)=O,24.3% [at 10 µM]
22,O=C(COC(=O)CCC1CCCC1)Nc1ccccc1Sc1ccccc1,34.9%
23,O=C(NCC1(c2ccccc2)CCCC1)C1(c2ccccc2)CCCC1,18.5%
24,CCCCN1CC(COCc2ccccc2)Oc2cccc(F)c2S1(=O)=O (centres undefined),28.1%
